DT40 TDP1 CPT = DT40-hTDP1 cell growth loss with CPT | chicken DT40 Tdp1-/-;hTDP1 cells + 20 nM CPT, ATP luminescence, 48 h | Potency, µM (doses to about 46.2 µM), without a hit: top-dose activity change, negative = growth inhibition, hits mostly inhibitors | 12% of 420,000 active | AID 686979; also: potency is read from the fitted curve at half-maximal effect; nearly all actives have a fitted effect of over 55% in size
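Cell growth measured by CellTiter-Glo luminescence after a minimum 48 h, 37 C compound exposure with 20 nM CPT in Tdp1-knockout DT40 cells stably expressing hTDP1, seeded 400/well; qHTS titration format.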
CtBP-E1A inh = blocks the CtBP interaction with E1A; AlphaScreen GST-E1A/His-CtBP binding, 1536-well; active compounds read low; activity change, % (concentration not given with the values); 0.49% of 340,000 active; AID 651724; in the data active = activity change below about -65%; inconclusive = mostly about -30% to -63%
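Protein mix (5X: 125 nM each GST-E1A, His-CtBP) was incubated with pinned compound 2 h at 37 deg C in dark, in 50 mM Tris pH 8.0 buffer with 300 mM NaCl. Glutathione donor and nickel acceptor beads followed; AlphaScreen signal read after 1 h.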
DT40 TDP1 no CPT = qHTS for Inhibitors of human tyrosyl-DNA phosphodiesterase 1 (TDP1): qHTS in cells in absence of CPT; DT40 Tdp1-/- hTDP1 cells, no CPT, ATP luminescence, 48 h; 15% of 420,000 active; AID 686978, 2013; Potency, µM (doses to about 46.2 µM), for inactives: at the top dose activity change, negative = growth inhibition, hits mostly inhibitors; also: potency is read from the fitted curve at half-maximal effect; nearly all actives have a fitted effect of over 55% in size
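Growth kinetics read by CellTiter-Glo luminescence after ≥48 hr at 37 °C. Cells: DT40 Tdp1-/- stably carrying human TDP1, 400 per well, compound exposure in the absence of CPT (DMSO vehicle).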
TDP1 block = inhibitors of human tyrosyl-DNA phosphodiesterase TDP1; recombinant TDP1, AlphaScreen DNA substrate cleavage; Potency, µM (series often up to 130 µM), inactives show at the top dose activity change, negative = inhibition, usual class: inhibitors; 0.28% of 350,000 active; also: potency is read from the fitted curve at half-maximal effect; nearly all actives have a fitted effect of over 40% in size
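AlphaScreen read-out: signal falls as enzyme removes the 3' tyrosine-FITC from a 5'-biotinylated DNA oligo (15 nM, 5 min, RT). Enzyme was E. coli-made recombinant Tdp1 at 1 nM, exposed to compound for 15 min beforehand; beads 10 ug/ml, 10 min.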
IL-1B inflam inh = inflammasome signaling inhibition, IL-1 beta readout. THP-1 LPS/ATP IL-1B secretion, AlphaLISA, 16 h; active compounds read low. 4.7% of 360,000 active. activity change, % at 57.5 µM. AID 743279; in the data active = activity change below about -50%; inconclusive = mostly about -30% to -49%
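THP-1 cells pretreated 1 hr with compounds (up to 57.5 uM final), then stimulated with LPS (250 ng/mL final) plus ATP (1.25 mM final); secreted IL-1B measured by AlphaLISA after 16 hr, decreased signal indicating inhibition.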
Six1-Eya2 inh = Six1/Eya2 interaction inhibition; AID 651725; Q15475+O00167; 0.56% of 360,000 active; activity change, % (test concentration not listed); AlphaScreen GST-Six1/His-Eya2 binding, biochemical; active compounds read low; in the data active = activity change below about -65%; inconclusive = mostly about -30% to -63%
Target sequence (O00167 whole entry, looked up): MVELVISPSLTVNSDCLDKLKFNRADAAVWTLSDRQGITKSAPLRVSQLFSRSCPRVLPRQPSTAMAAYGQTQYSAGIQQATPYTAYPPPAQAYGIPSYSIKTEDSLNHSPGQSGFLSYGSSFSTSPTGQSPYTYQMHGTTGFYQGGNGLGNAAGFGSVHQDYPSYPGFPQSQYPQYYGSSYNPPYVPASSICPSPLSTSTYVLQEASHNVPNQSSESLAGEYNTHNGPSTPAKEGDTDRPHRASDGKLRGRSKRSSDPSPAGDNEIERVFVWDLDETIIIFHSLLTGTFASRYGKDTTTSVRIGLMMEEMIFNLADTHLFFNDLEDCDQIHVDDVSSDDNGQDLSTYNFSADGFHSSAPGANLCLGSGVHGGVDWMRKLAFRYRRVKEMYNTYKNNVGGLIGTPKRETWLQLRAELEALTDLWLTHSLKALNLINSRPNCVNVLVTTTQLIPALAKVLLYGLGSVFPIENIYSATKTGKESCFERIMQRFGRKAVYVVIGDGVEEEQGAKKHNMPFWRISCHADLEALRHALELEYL
Target sequence (Q15475 whole entry, looked up): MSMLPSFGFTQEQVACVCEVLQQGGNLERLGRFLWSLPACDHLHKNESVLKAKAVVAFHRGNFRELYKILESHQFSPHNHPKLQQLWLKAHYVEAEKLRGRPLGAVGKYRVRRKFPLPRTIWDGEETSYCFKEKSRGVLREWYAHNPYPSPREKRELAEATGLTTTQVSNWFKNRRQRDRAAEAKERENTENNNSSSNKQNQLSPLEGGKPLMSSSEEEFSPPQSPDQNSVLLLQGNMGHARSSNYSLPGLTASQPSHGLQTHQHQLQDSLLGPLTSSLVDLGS
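GST-Six1 + His-Eya2 (5X stock: 250/500 nM); Tris pH 8.0, 300 mM NaCl, 0.05% BSA, 0.02% Tween 20; GSH donor/Ni acceptor beads; 1 h 37 °C dark; AlphaScreen readout.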
Active calls of the source: *; ? = inconclusive; . = no result shown; [ ] = dose if it differs, or a comment. Hits are enriched below; roughly 18% of the tested compounds scored in any of these assays. Unless noted, calls follow the shape of the dose curve; as a rule, active = well fitted curve in the direction sought with a large enough effect; inconclusive = small, poorly fitted or top-dose-only effect, or another doubt; inactive = no such curve, though single readings can be large; an effect the other way counts as inactive or inconclusive. % is scaled to controls: 0 for no effect and ±100 for the full control effect.

SMILES	DT40 TDP1 CPT	CtBP-E1A inh	DT40 TDP1 no CPT	TDP1 block	IL-1B inflam inh	Six1-Eya2 inh
COc1ccc(C(=O)c2cc(OC)c(OC)c(OC)c2)cc1OC	4.61µM*	-1.9	2.59µM*	.	43.3	-3.9
Cc1ccc(OCCNCc2ccccc2)c(C)c1	?	4.1	?	0.0%	-7.5	3.0
CCOCCn1c(SCc2cccc(C)c2)nc2c1c(=O)[nH]c(=O)n2C	-8.9%	6.1	?	6.9%	36.3	-7.0
CCC(c1nc2ccccc2[nH]1)n1c(-c2cnccn2)nc2ccccc21 (stereo not drawn)	13.2%	12.6	-13.1%	.	?	7.7
O=C(NCc1ccc2c(c1)CCN2C(=O)c1ccc(F)cc1)c1cc2ccccc2[nH]1	16.4µM*	.	?	5.4%	.	.
CS(=O)c1ccccc1-c1nc(-c2cc(C(F)(F)F)cc(C(F)(F)F)c2)no1 (stereo not drawn)	10.3µM*	14.7	13µM*	2.0%	5.7	1.6
Cc1coc2c1c(C)cc1oc(=O)cc(C)c12	19.3%	.	5.7%	-6.1%	.	.
Nc1cc([N+](=O)[O-])ccc1N1C(=O)CCCC1=O	-4.1%	.	-3.2%	20µM*	-4.9	-1.5
C=CCN(c1ccccc1OC)S(=O)(=O)c1cccc(C(=O)NCc2cccs2)c1	14.6µM*	10.4	18.4µM*	-2.8%	-13.7	-7.5
CCCN1CCN(c2cc3c(cc2F)c(=O)c(S(=O)(=O)c2ccc(Cl)cc2)cn3C)CC1	?	.	23.1µM*	0.0%	.	.
CC(=O)c1cc2c(cc1NS(=O)(=O)c1ccc(C)cc1)OCO2	-12.6%	3.4	-21.1%	-5.9%	3.0	5.8
Cn1nc(C(F)(F)F)cc1-c1ccc(/C=C(\C#N)C(=O)c2ccccc2)s1	4.1%	11.8	-9.3%	2.9%	30.9	4.5
COc1ccc(OC)c(S(=O)(=O)NCCC2=CCCCC2)c1	-26.0%	0.5	?	7.4%	9.4	1.8
O/N=C/c1cn(-c2ccccc2)nc1-c1ccc2c(c1)OCCO2	-10.8%	-1.1	-10.3%	2.0%	-88.4*	0.8
COC(=O)COc1ccc(S(=O)(=O)Nc2ccc3c(c2)OCCO3)cc1Cl	-22.5%	5.8	-16.6%	4.4%	?	2.7
Cc1c(Cl)c([N+](=O)[O-])nn1CC(=O)NCC(C)C	-2.3%	-4.3	-1.5%	-7.6%	?	4.2
Cc1cc(C)cc(OCc2nnc(N)s2)c1	-6.3%	0.0	-3.3%	.	-14.5	1.4
COC(=O)c1ccc(OCC2c3cc(OC)c(OC)cc3CCN2C(=O)c2cccc(C)c2)cc1 (stereo not drawn)	20.6µM*	.	16.4µM*	2.6%	.	.
C(=C\c1ccc2ccccc2n1)/c1ccc2ccccc2n1	12.6µM*	.	?	.	.	.
COc1ccccc1-c1n[nH]nc1C1=CC(=O)C[C@H](c2ccc(F)cc2)C1	?	-2.7	?	.	.	4.5
Cc1cc(Cl)ccc1OCC(=O)N(Cc1sccc1C)C1CCS(=O)(=O)C1 (stereo not drawn)	23.1µM*	.	18.4µM*	-2.5%	.	.
C#CCOCCOCCOCCNc1nc(N2CCN(C(=O)CCCCCCCCCCNC(=O)[C@H](CCCCN)n3cc(CCO)nn3)CC2)nc(N2CCN(C(=O)CCCCCCCCCCNC(=O)[C@H](CCCCN)n3cc(CCCC(=O)O)nn3)CC2)n1	-1.4%	-4.0	-3.8%	3.5%	?	-0.3
CCN(C(=O)CN1C(=O)NC(c2ccccc2)(c2ccc(C)c(C)c2)C1=O)C1CCS(=O)(=O)C1 (stereo not drawn)	1.0%	.	?	1.8%	-0.9	-0.2
CC(C)COc1ccc(C(=O)NCC2(N3CCN(C)CC3)CCCCC2)cc1	?	.	18.4µM*	-0.5%	.	.
COc1ccc(N2CCN(C(=O)CCc3c(C)nc4cc(-c5ccc(OC)cc5OC)nn4c3C)CC2)cc1	20.6µM*	.	16.4µM*	4.6%	.	.
SMILES	DT40 TDP1 CPT	CtBP-E1A inh	DT40 TDP1 no CPT	TDP1 block	IL-1B inflam inh	Six1-Eya2 inh
Cc1nn(C)cc1CN(C)C(=O)c1nn2c(c1Br)NC(c1cccs1)CC2C(F)(F)F (stereo not drawn)	?	5.4	14.6µM*	-2.6%	30.9	5.9
CCN1CCN(c2c(S(=O)(=O)c3ccccc3)cnc3ccc(Cl)cc23)CC1	-21.3%	.	?	0.0%	.	.
CCCc1[nH]nc2c1C(c1ccc(OC)cc1OC)C(C#N)=C(N)O2 (stereo not drawn)	-4.0%	0.4	-14.2%	4.4%	-15.5	9.9
CCc1ccc(S(=O)(=O)c2cnc3ccc(OC)cc3c2N2CCCC(C)C2)cc1 (stereo not drawn)	16.4µM*	.	?	0.0%	.	.
CC/C(=N\NC(=S)Nc1cc(C)ccc1C)c1ccc(OC(F)F)cc1	?	-16.1	16.4µM*	9.1%	0.0	-26.0
CN(C)CCNc1nc2sc3c(c2c(=O)n1CCc1ccccc1)CCCCC3	20.6µM*	.	10.3µM*	0.0%	-74.9*	-1.4
CC(C)(C)C(=O)Nc1ccc(N2CCN(S(C)(=O)=O)CC2)cc1	-7.0%	11.5	-9.1%	1.2%	11.8	4.6
CCc1ccc(Nc2n[n+](-c3ccccc3)c(-c3ccc(OC)c(Br)c3)s2)cc1	16.4µM*	.	?	.	?	-11.9
O=C(NCC(=O)N1CCN(Cc2ccccc2)CC1)c1ccc(Cl)cc1	?	4.9	?	1.7%[56.1 µM]	?	-3.2
CCCCn1cnc2cc(NCc3ccncc3)ccc21	-19.7%	6.0	-26.1%	-2.6%	-5.9	-0.1
CCN(CC)C(=O)CSc1nc(O)c(Cc2ccccc2)c(=O)n1-c1ccc(C)cc1	?	.	13µM*	-2.7%	22.2	0.4
CN1c2ccc(Cl)cc2C(=O)NC1c1ccc([N+](=O)[O-])s1 (stereo not drawn)	20.6µM*	7.0	23.1µM*	0.0%	-6.5	3.5
CCc1ccc2[nH]c(=O)c(CN(CCCO)C(=O)NCc3ccccc3)cc2c1	-19.0%	4.9	?	2.3%	31.3	1.5
CCOC(=O)C1CCN(C(=O)c2cccc(S(=O)(=O)N3c4ccccc4CC3C)c2)CC1 (stereo not drawn)	?	0.8	?	0.6%	3.9	-1.1
CCCCCCNCc1ccc(Br)cc1	?	-2.3	?	1.0%	-56.1*	11.1
C[C@H]1Cn2cnc(C(=O)Nc3cccc(Cl)c3)c2C(=O)N1	?	-10.6	11.6µM*	.	-9.5	-2.2
CC(=O)Nc1c(O)cc(Br)c2nonc12	2.5%	.	-9.9%	0.3%	.	.
CCOC(=O)c1c(NC(=O)CSc2nnnn2-c2ccccc2)sc2c1CC(C)(C)NC2(C)C	16.4µM*	-1.5	?	8.5%	-61.9*	-8.5
CCc1n[nH]c(=S)n1/N=C/c1ccccn1	5.4%	-1.9	-20.5%	.	-9.4	1.2
COc1ccccc1CCNC(=O)C(=O)NCC(c1cccs1)S(=O)(=O)c1ccccc1 (stereo not drawn)	?	.	?	-4.4%	.	.
Cc1cc(C)c2c(CC(=O)NCc3ccco3)coc2c1	?	-4.1	?	3.4%	21.0	-3.4
